Screening results deposited in PubChem BioAssay by The Scripps Research Institute Molecular Screening Center.
Only some compounds are listed: those with a hit (about 3.5% of all), similar ones and a draw of the others.
GPR151 activ: activators of human GPR151; 650,000 tested, 1% active; PathHunter beta-arrestin GPR151 cells, luminescence; activation, % at 11.2 µM; Q8TDV0; AID 1508602; in the data active = activation above about 4.9%;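 also: 0% = median of compound wells and 100% = cells with positive control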
Target sequence (Q8TDV0 whole entry, looked up): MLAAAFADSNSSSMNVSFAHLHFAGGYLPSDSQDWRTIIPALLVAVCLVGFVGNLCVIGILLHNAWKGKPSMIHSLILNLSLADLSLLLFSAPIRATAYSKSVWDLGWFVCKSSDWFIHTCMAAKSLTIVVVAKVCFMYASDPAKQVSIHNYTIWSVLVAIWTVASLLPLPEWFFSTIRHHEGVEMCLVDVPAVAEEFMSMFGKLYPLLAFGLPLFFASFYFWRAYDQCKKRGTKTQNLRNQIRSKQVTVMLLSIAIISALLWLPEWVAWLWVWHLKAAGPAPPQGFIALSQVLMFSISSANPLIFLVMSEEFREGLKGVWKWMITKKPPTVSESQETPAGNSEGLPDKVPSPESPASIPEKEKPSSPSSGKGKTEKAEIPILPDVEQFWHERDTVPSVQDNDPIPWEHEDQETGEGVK
TEAD-YAP block: TEAD-YAP interaction inhibition. HEK-TIYL cells, TEAD-Gal4/YAP UAS-luciferase luminescence. inhibition, % at 9.12 µM. 640,000 tested, 1.4% active. AID 1259422; in the data active = inhibition above about 32%;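 also: 0% = median of test compound wells and 100% = reference inhibitor wells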
FBW7 activator: activators of human E3 ligase FBW7; Q969H0; 650,000 tested, 0.13% active; normalized activity (activation), % at 26.1 µM; AlphaScreen FBW7–phospho-cyclin E peptide binding, activator screen; in the data active = normalized activity above about 1.9%;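 also: purified mutant Fbw7 with reduced substrate affinity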
MITF inh: inhibitors of human MITF; O75030; inhibition, % at 2.6 µM; AlphaScreen MITF homodimerization, bead proximity signal; AID 1259374; 650,000 tested, 0.91% active; in the data active = inhibition above about 50%;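 also: 0% = vehicle wells with protein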
GPR151 conf act: confirmation of human GPR151 activators | shares compounds with GPR151 activ | GPR151 PathHunter beta-arrestin cells, luminescence, 90 min; % of EA-reagent control over plate median | activation, % at 11.2 µM | 6,700 tested, under 10 active | AID 1508609;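 active = mean percent activation across replicates above the confirmation screen cutoff of 4.91%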
GPR119 counter: GPR119 activation, counter-screen for GPR151 activators; shares compounds with GPR151 activ; 6,700 tested, 0.3% active; GPR119 PathHunter beta-arrestin cells, luminescence, 90 min; 0 = compound-well median, 100 = enzyme-acceptor control; activation, % at 11.2 µM;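 active = mean percent activation in the counterscreen above 29.09%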;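 also: counterscreen on off-target GPR119 to flag nonselective hits from the GPR151 activator screen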
The depositor's hits bear a star; . = no result given.

SMILES | GPR151 activ | TEAD-YAP block | FBW7 activator | MITF inh | GPR151 conf act | GPR119 counter
CSCCCNC(=O)CC1C(=O)NCCN1C1Cc2ccccc2C1 (stereo not given) | 4.9* | 3.8 | 0.1 | 10.4 | -0.1 | -0.2
Cc1c(C(=O)N(C)Cc2ccccc2)sc2ncn(CC(=O)N3CCN(c4ccccn4)CC3)c(=O)c12 | 0.2 | 10.7 | -0.1 | 0.1 | . | .
OCCCNc1ncc(-c2ccc(Cl)cc2)cn1 | 5.8* | -4.5 | 0.1 | 0.1 | -0.6 | -1.3
CCn1c(CN2CCC(C)CC2)nc2c1c(=O)n(C)c(=O)n2C | -0.5 | 16.1 | 0.2 | 5.6 | . | .
CCOc1cccc2sc(N(CCN(C)C)C(=O)c3cc(Cl)ccc3[N+](=O)[O-])nc12 | 7.1* | 5.4 | -0.1 | 16.3 | 1.2 | 7.0
O=C1CCCN1CCn1cnc2c(NCc3nc4ccccc4[nH]3)nc(Nc3ncccn3)nc21 | 3.3 | 6.7 | 0.0 | -1.8 | . | .
CC1(C)C(=O)C2(C(=O)Nc3ccccc3Br)CCC1C2 (stereo not given) | 17.2* | -1.4 | -0.1 | 2.9 | -0.3 | -11.5
O=C(c1cc(Cl)ccc1Cl)N(CCn1cccn1)c1nc2c(F)cccc2s1 | 6.1* | -7.5 | 0.0 | -0.2 | 0.4 | 0.4
O=C(Cc1ccccc1)NC(CCC(=O)OCc1ccccc1)C(=O)NCCCO (stereo not given) | -0.8 | -2.4 | 0.0 | 11.2 | . | .
C=CCNC(=O)c1sc(=S)n(CCc2ccccc2)c1N | 5.2* | -34.3 | -0.2 | 8.5 | 0.2 | 0.8
CCOC(=O)c1[nH]c(C)c(C(=O)Nc2c(C)n(C)n(-c3ccccc3)c2=O)c1C | 6.5* | 1.2 | -0.1 | 10.4 | -0.8 | -3.3
COc1ccccc1CNS(=O)(=O)c1ccc(F)c(C(=O)Nc2ccc(F)cc2)c1 | 5.4* | 2.4 | 0.5 | 17.5 | 0.5 | -8.5
O=C(Nc1nnc(COc2ccccc2)o1)c1cc(Br)ccc1Cl | 4.9* | 2.9 | 0.0 | 11.9 | -2.1 | -15.0
NC(=O)c1cc2ccc(O)cc2oc1=Nc1ccc(-c2ccccc2)cc1 | 0.8 | -8.9 | 1.4 | 13.4 | . | .
Cn1c(=NC(=O)c2ccc([N+](=O)[O-])o2)sc2cc(F)ccc21 | 1.8 | 1.6 | 0.0 | -7.5 | . | .
Cc1c(CN2C(=O)c3cccc(N4CCN(C(=O)CC(C)(C)C)CC4)c3C2=O)cnn1C | -0.9 | -9.2 | 0.0 | -11.4 | . | .
COc1ccc(Cl)cc1NC(=O)c1cc(S(=O)(=O)N2CCCCC2)ccc1F | 1.5 | 6.9 | -0.1 | -3.0 | . | .
O=C(CSc1nncc(=O)[nH]1)Nc1ccc2c(c1)OCO2 | -0.8 | 9.9 | -0.1 | -16.1 | . | .
COC(=O)Cn1cnc2c(nc3n2CCCCC3)c1=O | -0.5 | 5.2 | 0.2 | 8.6 | . | .
CCN1CCCC1CNC(=O)c1c(O)c2c([nH]c1=O)CCCC2 (stereo not given) | 6.8* | 4.7 | 0.1 | 6.0 | 0.0 | 1.8
COC(=O)c1cc2cccc(OC)c2oc1=O | -1.0 | -4.3 | -0.3 | -3.4 | . | .
O=C(Nc1sc2c(c1C(=O)O)CCCC2)c1ccc(Br)cc1 | -1.1 | -0.3 | 0.0 | 3.6 | . | .
Cc1cc(C)nc(SCc2cc(=O)c(OC(=O)c3ccccc3[N+](=O)[O-])co2)n1 | 2.3 | -9.7 | -0.1 | 9.4 | . | .
CCn1ccnc1N1CCN(CC(=O)NCCc2ccccc2)CC1 | -2.0 | -2.2 | 0.3 | 9.6 | . | .
COc1ccc(/C(N)=N/OC(=O)c2cc(Cl)ccc2OC)cc1 | 6.8* | 7.0 | 0.0 | 7.2 | 0.2 | -1.2
SMILES | GPR151 activ | TEAD-YAP block | FBW7 activator | MITF inh | GPR151 conf act | GPR119 counter
Cc1nnc(NC(C)c2ccccc2)[nH]c1=O (stereo not given) | 5.5* | -1.4 | 0.1 | -2.9 | -0.4 | 4.4
COc1ccc(N2C(=O)CN(C(=O)c3ccc(-n4ccnc4)cc3)CC23CCCC3)cc1 | 0.7 | -12.0 | 0.1 | 2.0 | . | .
O=C(c1cc(Cl)ccc1[N+](=O)[O-])N1CCN(c2ncccn2)CC1 | 8.3* | 3.2 | 0.2 | 9.8 | 0.6 | -3.6
N#Cc1ccccc1OCC(=O)N1CCOCC1 | 5.5* | 4.8 | 0.0 | 9.3 | -0.3 | 1.8
O=C(Nc1ccc(S(=O)(=O)NCCc2ccccc2)cc1)c1ccccc1F | 0.6 | 2.2 | 0.1 | -5.9 | . | .
CCOc1ccc(C2Nc3ccccc3-c3nnc(SCc4ccccc4F)nc3O2)cc1OC (stereo not given) | 5.8* | -3.1 | -0.2 | 9.7 | -0.3 | 15.4
CN(C)CCNC(=S)Nc1ccc(C(=O)O)cc1 | 10.2* | 0.4 | 0.1 | -3.3 | 0.2 | -3.9
CCOC(=O)C(C)Oc1ccc2c(=O)c(Oc3cccc(OC)c3)coc2c1 (stereo not given) | 10.7* | -2.6 | 0.3 | 3.6 | -0.2 | 0.1
COCCNC(=O)c1ccc(/C=C2\Oc3ccccc3N(C)C2=O)cc1 | 10.8* | -5.5 | 0.5 | -19.7 | -1.2 | 12.1
CCOCCOC(=O)C1=C(C)NC2=C(C(=O)CC(c3cccs3)C2)C1c1cccs1 (stereo not given) | -0.9 | 14.0 | 0.1 | -4.5 | . | .
CCC(c1nnnn1C1CCCC1)N1CCN(CC)CC1 (stereo not given) | -0.2 | 3.6 | 1.0 | -4.0 | . | .
COCC(C)n1c(C)cc(C(=O)COC(=O)c2c(OC)cccc2OC)c1C (stereo not given) | -1.6 | 21.6 | -0.1 | 9.8 | . | .
O=C(NN1C(=O)C2C3C=CC(C3)C2C1=O)c1cccc(Br)c1 (stereo not given) | -0.3 | -0.5 | 0.2 | 1.0 | . | .
C=CCNC(=O)c1c(NC(=O)c2ccccc2)sc2c1CCCC2 | 1.5 | 6.9 | 0.0 | -3.6 | . | .
CCN(CCCNC(=O)c1c(C)cc(=O)oc1C)c1ccccc1 | 5.1* | -10.1 | -0.1 | 2.9 | -0.8 | -8.0
O=C(Cn1[nH]c(=O)c2ccccc2c1=O)NCc1cccnc1 | -0.1 | 10.3 | 0.0 | 2.1 | . | .
CC(C)NC(=O)N1CCC(c2nnc(C(C)C)o2)CC1 | -0.9 | -3.9 | 0.2 | -9.3 | . | .
COc1ccc(S(=O)(=O)N2CCC(N3CCCCC3)CC2)cc1OC | 6.3* | -1.9 | 0.0 | -8.3 | -0.8 | -14.2
COCCCNC(=O)Cc1ccc(F)cc1 | -0.3 | 9.8 | 0.1 | 0.1 | . | .
COc1ccc(CNC(=O)CSc2nc3cc(OC)c(OC)cc3cc2C#N)cc1 | 1.4 | -18.3 | 0.1 | -5.6 | . | .
Cn1cc(CN[C@H]2C[C@H]3C(=O)N[C@@H](Cc4ccccc4)C(=O)N3C2)c(-c2ccccc2)n1 | 9.8* | -15.7 | -0.1 | -19.2 | 0.2 | 4.0
COc1ccc(C2(CC(=O)N3CC[C@@H](O)C3)CC(=O)N(CCC(C)C)C2=O)cc1 (stereo not given in full) | 6.7* | 7.8 | 0.8 | 2.4 | 0.1 | 2.5
Cc1cc(C)c(S(=O)(=O)Nc2ccc(O)c(C(=O)O)c2)cc1C | 10.3* | 0.0 | -0.1 | 1.4 | 1.0 | -1.9
